Source: PubChem BioAssay (NCATS)
Results filed as inconclusive are left out. The source made the active and inactive calls. Calls come from the whole dose curve; as a rule, active = well fitted cell-killing curve with a large enough effect; inconclusive = small, poorly fitted or top-dose-only effect, or effect the other way; inactive = flat fitted curve, though single readings scatter.

Assays:
Test in all cases: Primary qHTS to identify gynecologic anti-cancer compounds using libraries of approved drugs and bioactive compounds (AID 1345084); note: nearly all actives have a fitted effect of over 55% in size
Details in all cases: Gynecologic cancer cell panel viability, ATPlite luminescence, 48 h; series mostly up to 57.5 µM
C33A = system: C33A
How it was run: (§1)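 Luminescence from the ATPlite ATP-monitoring reagent indicates viable cell number; lower signal means cytotoxicity. Cells received compound 16 h after seeding and were exposed for 48 h across five concentrations.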

CAOV3 = system: CAOV3
How it was run: as §1

CASKI = system: CASKI
How it was run: as §1
% is set by controls: 0 for no effect and ±100 for the full control effect.

CCCOc1ccn2c(C(C)=O)cc(-c3ccccc3S(C)(=O)=O)c2c1
inactive: Potency (C33A) | Potency (CAOV3) | Potency (CASKI)

CC(=O)NC(C(=O)OC1CCC(C)(C)C2CC=C3C(=O)OCC3(O)C12C)C(C)C (configuration not stated)
inactive: Potency (C33A) | Potency (CAOV3) | Potency (CASKI)

C[C@@H]1O[C@@H](O[C@H]2[C@H](O[C@H]3CC[C@@]4(C)C(CC[C@]5(C)C4CC=C4C6CC(C)(C)CC[C@]6(C(=O)O[C@@H]6O[C@H](CO[C@@H]7O[C@H](CO)[C@@H](O[C@@H]8O[C@@H](C)[C@H](O)[C@@H](O)[C@H]8O)[C@H](O)[C@H]7O)[C@@H](O)[C@H](O)[C@H]6O)CC[C@]45C)[C@]3(C)CO)OC[C@H](O)[C@@H]2O)[C@H](O)[C@H](O)[C@H]1O (some centres not stated)
inactive: activity change, negative = cytotoxicity (C33A) -8.84% [at 6.55 µM] | activity change, negative = cytotoxicity (CAOV3) 1.96% [at 6.55 µM] | activity change, negative = cytotoxicity (CASKI) -8.63% [at 6.55 µM]

CC[C@H](C)/C=C(C)/C=C/C(=O)Cc1cc(O)c(C)c(O)c1C=O
inactive: Potency (C33A) | Potency (CAOV3) | Potency (CASKI)

Cc1cc(C)cc(NC(=O)Cc2ccc(OC(C)(C)C(=O)O)cc2)c1
inactive: Potency (C33A) | Potency (CAOV3) | Potency (CASKI)

Cc1ccc2c(c1)C=Cc1cc(C)ccc1C2c1cn(Cc2ccc(C(=O)Nc3nn[nH]n3)o2)c(=O)[nH]c1=S
inactive: Potency (C33A) | Potency (CAOV3) | Potency (CASKI)

COc1cc2c(cc1O)C1(OC)Cc3ccc4c(c3C1N(C)CC2)OCO4 (configuration not stated)
inactive: Potency (C33A) | Potency (CAOV3) | Potency (CASKI)

C=C1CCC2C(OC(=O)C2(O)COC(C)=O)C2C(=C)C(O)CC12 (configuration not stated)
inactive: Potency (C33A) | Potency (CAOV3) | Potency (CASKI)

OCc1ccccc1O[C@@H]1O[C@H](CO)[C@@H](O)[C@H](O)[C@H]1O
inactive: Potency (C33A) | Potency (CAOV3) | Potency (CASKI)
